The record followed here is article PMC7862700, “An all-to-all approach to the identification of sequence-specific readers for epigenetic DNA modifications on cytosine”.

What all share (assay): DAPPL (digital affinity profiling via proximity ligation, sequencing); 10 mM Tris-HCl pH 7.5, 50 mM NaCl, 1 mM DTT, 4% glycerol, room temperature, 30 min; GST-TFs on glutathione beads, 16-mer random dsDNA library, 0.1% formaldehyde crosslink after washing; high values mean tight binding
One test addresses T1, FEV (Homo sapiens, UniProt Q99581 1-238).
T1 sequence: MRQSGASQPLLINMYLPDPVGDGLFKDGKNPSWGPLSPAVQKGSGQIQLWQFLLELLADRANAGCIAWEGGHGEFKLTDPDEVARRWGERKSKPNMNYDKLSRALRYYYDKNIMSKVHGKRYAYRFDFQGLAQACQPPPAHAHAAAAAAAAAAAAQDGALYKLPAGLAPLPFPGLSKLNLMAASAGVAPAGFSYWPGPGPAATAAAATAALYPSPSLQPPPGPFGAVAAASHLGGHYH
The conditions noted are these: protein: recombinant; tags: N-terminal GST; dsDNA, one strand shown. An outline of the steps: (§1)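 After expression in yeast as GST fusions, human transcription factors were bound to glutathione beads, DNA-barcoded and mixed with a tag-only sample. The pools were incubated with 200 nmole of a 16-mer random double-stranded DNA library in Tris/NaCl/DTT/glycerol buffer (30 min, room temperature), washed and crosslinked with 0.1% formaldehyde. Proximity ligation with BsaI/T4 ligase ran for 1 h at 37 °C, before PCR amplification and sequencing on an Illumina NextSeq500. Binding signal is a hexamer's read frequency for a factor divided by its frequency for the tag-only sample.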

The next test has as its target ETV5 (Homo sapiens, UniProt P41161 1-510). To be noted: protein: recombinant; tags: N-terminal GST; dsDNA, one strand shown. An outline of the steps: as §1
The next test concerns the target HSF1 (Homo sapiens, UniProt Q00613 1-529). The conditions noted are these: protein: recombinant; tags: N-terminal GST; chain copies: 3; dsDNA, one strand shown. In outline: as §1
For the next test, the target named is T2, SPIC (Homo sapiens, UniProt Q8N5J4 1-248).
T2 sequence: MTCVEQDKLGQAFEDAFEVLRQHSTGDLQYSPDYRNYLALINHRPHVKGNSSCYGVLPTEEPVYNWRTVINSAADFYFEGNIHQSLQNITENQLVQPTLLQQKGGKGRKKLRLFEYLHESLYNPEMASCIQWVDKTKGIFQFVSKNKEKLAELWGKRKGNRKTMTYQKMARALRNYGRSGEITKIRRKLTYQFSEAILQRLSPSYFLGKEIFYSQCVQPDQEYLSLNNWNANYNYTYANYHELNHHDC
The conditions noted are these: protein: recombinant; tags: N-terminal GST; dsDNA, one strand shown. An outline of the steps:
as §1

In another test the target is ELF4 (Homo sapiens, UniProt Q99607 1-663). The conditions noted are these: protein: recombinant; tags: N-terminal GST; dsDNA, one strand shown. An outline of the steps: as §1
Sequence of ELF4 (Q99607 whole entry): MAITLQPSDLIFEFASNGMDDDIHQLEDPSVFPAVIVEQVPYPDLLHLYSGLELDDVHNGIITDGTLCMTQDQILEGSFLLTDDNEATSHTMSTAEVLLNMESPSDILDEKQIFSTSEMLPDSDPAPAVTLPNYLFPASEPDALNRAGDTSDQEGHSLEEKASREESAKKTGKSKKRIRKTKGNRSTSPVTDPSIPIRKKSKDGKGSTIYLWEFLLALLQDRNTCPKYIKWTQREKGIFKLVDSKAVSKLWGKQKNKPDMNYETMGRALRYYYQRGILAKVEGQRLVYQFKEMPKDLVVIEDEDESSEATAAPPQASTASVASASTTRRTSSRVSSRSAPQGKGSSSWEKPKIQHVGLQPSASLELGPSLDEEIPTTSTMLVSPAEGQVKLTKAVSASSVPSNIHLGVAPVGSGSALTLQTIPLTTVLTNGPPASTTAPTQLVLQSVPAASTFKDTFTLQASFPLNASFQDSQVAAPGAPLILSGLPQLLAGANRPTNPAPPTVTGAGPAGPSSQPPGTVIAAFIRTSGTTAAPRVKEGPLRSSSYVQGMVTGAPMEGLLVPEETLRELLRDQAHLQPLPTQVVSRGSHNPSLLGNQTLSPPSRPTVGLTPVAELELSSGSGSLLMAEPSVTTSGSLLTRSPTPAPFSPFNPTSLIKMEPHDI
A further test deals with T3, ELK4 (Homo sapiens, UniProt P28324-2 1-405).
T3 sequence: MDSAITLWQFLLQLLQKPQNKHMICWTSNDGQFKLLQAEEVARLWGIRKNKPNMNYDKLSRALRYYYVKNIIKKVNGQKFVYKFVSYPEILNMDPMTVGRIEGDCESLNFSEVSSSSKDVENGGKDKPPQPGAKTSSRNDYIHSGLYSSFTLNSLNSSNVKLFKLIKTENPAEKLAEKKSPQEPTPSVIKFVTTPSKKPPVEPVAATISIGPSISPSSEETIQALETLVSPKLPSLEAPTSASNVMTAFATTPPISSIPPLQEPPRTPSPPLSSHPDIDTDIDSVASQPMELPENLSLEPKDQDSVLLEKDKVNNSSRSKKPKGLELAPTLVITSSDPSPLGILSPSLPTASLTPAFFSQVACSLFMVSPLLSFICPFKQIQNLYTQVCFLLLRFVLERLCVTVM
The conditions noted are these: protein: recombinant; tags: N-terminal GST; dsDNA, one strand shown. In outline:
as §1

The next test addresses T4, ETV2 (Homo sapiens, UniProt O00321 1-342).
T4 sequence: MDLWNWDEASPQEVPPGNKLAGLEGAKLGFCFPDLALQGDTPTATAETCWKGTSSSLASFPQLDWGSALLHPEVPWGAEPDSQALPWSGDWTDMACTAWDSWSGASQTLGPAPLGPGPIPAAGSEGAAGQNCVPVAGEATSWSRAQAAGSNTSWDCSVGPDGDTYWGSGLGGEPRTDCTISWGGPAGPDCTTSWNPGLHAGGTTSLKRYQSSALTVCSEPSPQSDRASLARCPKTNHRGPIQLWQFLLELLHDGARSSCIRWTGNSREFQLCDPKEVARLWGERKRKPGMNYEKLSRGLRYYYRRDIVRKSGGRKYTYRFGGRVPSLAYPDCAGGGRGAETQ
To be noted: protein: recombinant; tags: N-terminal GST; dsDNA, one strand shown. In outline:
as §1

The next test has as its target T5, ELF3 (Homo sapiens, UniProt P78545 1-371).
T5 sequence: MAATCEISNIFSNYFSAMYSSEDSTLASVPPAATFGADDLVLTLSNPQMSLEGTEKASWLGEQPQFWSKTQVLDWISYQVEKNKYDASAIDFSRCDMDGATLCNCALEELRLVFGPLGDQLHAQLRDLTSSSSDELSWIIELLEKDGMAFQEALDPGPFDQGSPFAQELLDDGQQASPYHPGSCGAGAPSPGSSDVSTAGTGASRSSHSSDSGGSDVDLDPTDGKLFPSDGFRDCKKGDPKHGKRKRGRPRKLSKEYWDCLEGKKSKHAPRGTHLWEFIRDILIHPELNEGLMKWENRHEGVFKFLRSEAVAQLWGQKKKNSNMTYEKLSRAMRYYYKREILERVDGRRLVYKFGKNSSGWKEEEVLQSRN
To be noted: protein: recombinant; tags: N-terminal GST; dsDNA, one strand shown. An outline of the steps:
as §1

Another test deals with CRX (Homo sapiens, UniProt O43186 1-299). The conditions noted are these: protein: recombinant; tags: N-terminal GST; dsDNA, one strand shown. In outline: as §1
Sequence of CRX (O43186 whole entry): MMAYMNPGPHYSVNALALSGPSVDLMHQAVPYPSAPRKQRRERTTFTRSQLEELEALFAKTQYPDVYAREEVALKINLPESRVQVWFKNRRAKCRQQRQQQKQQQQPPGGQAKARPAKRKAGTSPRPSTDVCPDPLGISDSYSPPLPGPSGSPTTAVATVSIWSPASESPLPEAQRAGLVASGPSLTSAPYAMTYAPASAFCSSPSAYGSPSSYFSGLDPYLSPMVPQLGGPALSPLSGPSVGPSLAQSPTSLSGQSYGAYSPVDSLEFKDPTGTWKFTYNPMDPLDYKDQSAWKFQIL
The target of the next test is ETV1 (Homo sapiens, UniProt P50549 1-477). The conditions noted are these: protein: recombinant; tags: N-terminal GST; dsDNA, one strand shown. An outline of the steps:
as §1

Sequence of ETV5 (P41161 whole entry): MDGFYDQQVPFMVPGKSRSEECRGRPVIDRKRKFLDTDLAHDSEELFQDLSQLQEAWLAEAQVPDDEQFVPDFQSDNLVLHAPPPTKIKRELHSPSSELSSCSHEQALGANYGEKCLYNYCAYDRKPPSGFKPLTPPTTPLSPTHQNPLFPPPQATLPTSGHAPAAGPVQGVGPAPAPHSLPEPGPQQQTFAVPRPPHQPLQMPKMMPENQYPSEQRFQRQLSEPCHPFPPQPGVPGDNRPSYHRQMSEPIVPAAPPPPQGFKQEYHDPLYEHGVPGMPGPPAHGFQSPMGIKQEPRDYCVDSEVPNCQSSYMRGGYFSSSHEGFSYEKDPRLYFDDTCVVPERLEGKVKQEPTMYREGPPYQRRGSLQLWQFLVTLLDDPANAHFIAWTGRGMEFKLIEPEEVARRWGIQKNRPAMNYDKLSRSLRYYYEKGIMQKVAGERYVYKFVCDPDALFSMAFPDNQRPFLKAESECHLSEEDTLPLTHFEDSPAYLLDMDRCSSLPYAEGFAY
Sequence of HSF1 (Q00613 whole entry): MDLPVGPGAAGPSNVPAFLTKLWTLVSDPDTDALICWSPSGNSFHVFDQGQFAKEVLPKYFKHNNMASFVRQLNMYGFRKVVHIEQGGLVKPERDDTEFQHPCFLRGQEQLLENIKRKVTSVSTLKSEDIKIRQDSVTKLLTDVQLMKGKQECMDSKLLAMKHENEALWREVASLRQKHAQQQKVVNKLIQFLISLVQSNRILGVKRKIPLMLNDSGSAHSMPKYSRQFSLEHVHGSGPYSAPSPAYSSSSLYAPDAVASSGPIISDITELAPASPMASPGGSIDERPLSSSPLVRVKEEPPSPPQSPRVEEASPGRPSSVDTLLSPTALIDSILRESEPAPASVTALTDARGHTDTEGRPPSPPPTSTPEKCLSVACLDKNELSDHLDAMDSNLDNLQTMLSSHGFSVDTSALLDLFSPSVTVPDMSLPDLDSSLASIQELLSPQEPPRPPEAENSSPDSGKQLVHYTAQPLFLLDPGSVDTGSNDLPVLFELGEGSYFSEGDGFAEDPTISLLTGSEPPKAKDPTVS
Sequence of ETV1 (P50549 whole entry): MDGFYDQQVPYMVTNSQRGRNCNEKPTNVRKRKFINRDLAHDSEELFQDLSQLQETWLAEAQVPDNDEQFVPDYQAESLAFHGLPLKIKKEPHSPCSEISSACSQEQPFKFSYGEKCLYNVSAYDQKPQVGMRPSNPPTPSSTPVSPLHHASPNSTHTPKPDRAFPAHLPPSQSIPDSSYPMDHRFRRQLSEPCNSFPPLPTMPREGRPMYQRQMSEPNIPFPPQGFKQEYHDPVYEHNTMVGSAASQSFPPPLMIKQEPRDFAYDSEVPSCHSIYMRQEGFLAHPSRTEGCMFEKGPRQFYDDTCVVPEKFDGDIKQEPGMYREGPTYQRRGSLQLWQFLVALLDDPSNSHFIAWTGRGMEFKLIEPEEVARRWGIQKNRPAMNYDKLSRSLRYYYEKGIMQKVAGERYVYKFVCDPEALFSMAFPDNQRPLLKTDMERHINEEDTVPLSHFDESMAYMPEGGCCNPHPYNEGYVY

Turning to CTTTGT, the binding signal with FEV is 1.28 fold enrichment (6-mer frequency, TF over GST control); with ETV5, 1.3 fold enrichment (6-mer frequency, TF over GST control); with HSF1, 1.22 fold enrichment (6-mer frequency, TF over GST control); with SPIC, 1.21 fold enrichment (6-mer frequency, TF over GST control); with ELF4 it was 1.29 fold enrichment (6-mer frequency, TF over GST control); with ELK4, 1.43 fold enrichment (6-mer frequency, TF over GST control). Moreover, the binding signal in the test with ETV2 is 1.03 fold enrichment (6-mer frequency, TF over GST control); with ELF3, 1.23 fold enrichment (6-mer frequency, TF over GST control); in the test with CRX, 1.38 fold enrichment (6-mer frequency, TF over GST control); with ETV1 it was 1.25 fold enrichment (6-mer frequency, TF over GST control).

Regarding TTGTGC, the binding signal with FEV is 1.18 fold enrichment (6-mer frequency, TF over GST control); with ETV5, 1.17 fold enrichment (6-mer frequency, TF over GST control); with HSF1 it was 1.07 fold enrichment (6-mer frequency, TF over GST control); in the test with SPIC, 1.37 fold enrichment (6-mer frequency, TF over GST control); in the test with ELF4, 1.13 fold enrichment (6-mer frequency, TF over GST control); with ELK4, 1.23 fold enrichment (6-mer frequency, TF over GST control). Moreover, the binding signal with ETV2 was 1.23 fold enrichment (6-mer frequency, TF over GST control); with ELF3, 1.24 fold enrichment (6-mer frequency, TF over GST control); with CRX, 1.09 fold enrichment (6-mer frequency, TF over GST control); in the test with ETV1, 1.09 fold enrichment (6-mer frequency, TF over GST control).

On to TTCCGC, for which the binding signal with FEV is 3.1 fold enrichment (6-mer frequency, TF over GST control); with ETV5 it was 3.42 fold enrichment (6-mer frequency, TF over GST control); in the test with HSF1, 1.34 fold enrichment (6-mer frequency, TF over GST control); in the test with SPIC, 3.62 fold enrichment (6-mer frequency, TF over GST control); with ELF4, 2.82 fold enrichment (6-mer frequency, TF over GST control); with ELK4 it was 2.57 fold enrichment (6-mer frequency, TF over GST control). Further, the binding signal with ETV2 is 2.79 fold enrichment (6-mer frequency, TF over GST control); with ELF3 it was 3.06 fold enrichment (6-mer frequency, TF over GST control); with CRX, 1.26 fold enrichment (6-mer frequency, TF over GST control); in the test with ETV1, 3.17 fold enrichment (6-mer frequency, TF over GST control).

Consider TAACAA, for which the binding signal was 1.18 fold enrichment (6-mer frequency, TF over GST control) with FEV; 1.12 fold enrichment (6-mer frequency, TF over GST control) in the test with ETV5; 1.25 fold enrichment (6-mer frequency, TF over GST control) with HSF1; 1.12 fold enrichment (6-mer frequency, TF over GST control) with SPIC; 1.19 fold enrichment (6-mer frequency, TF over GST control) with ELF4; 1.15 fold enrichment (6-mer frequency, TF over GST control) with ELK4. Further, the binding signal with ETV2 is 1.26 fold enrichment (6-mer frequency, TF over GST control); in the test with ELF3 it was 1.28 fold enrichment (6-mer frequency, TF over GST control); with CRX, 1.48 fold enrichment (6-mer frequency, TF over GST control); with ETV1, 1.2 fold enrichment (6-mer frequency, TF over GST control).

With CCCCAT, the binding signal with FEV was 1.2 fold enrichment (6-mer frequency, TF over GST control); with ETV5 it was 1.34 fold enrichment (6-mer frequency, TF over GST control); with HSF1 it was 1.1 fold enrichment (6-mer frequency, TF over GST control); with SPIC, 1.41 fold enrichment (6-mer frequency, TF over GST control); with ELF4 it was 1.34 fold enrichment (6-mer frequency, TF over GST control); with ELK4, 1.22 fold enrichment (6-mer frequency, TF over GST control). Moreover, the binding signal with ETV2 was 1.52 fold enrichment (6-mer frequency, TF over GST control); in the test with ELF3 it was 1.16 fold enrichment (6-mer frequency, TF over GST control); with CRX, 1.15 fold enrichment (6-mer frequency, TF over GST control); with ETV1 it was 1.37 fold enrichment (6-mer frequency, TF over GST control).

TATGAC: the binding signal with FEV was 1.25 fold enrichment (6-mer frequency, TF over GST control); with ETV5, 1.33 fold enrichment (6-mer frequency, TF over GST control); with HSF1 it was 1.18 fold enrichment (6-mer frequency, TF over GST control); in the test with SPIC, 1.28 fold enrichment (6-mer frequency, TF over GST control); with ELF4, 1.32 fold enrichment (6-mer frequency, TF over GST control); in the test with ELK4, 1.45 fold enrichment (6-mer frequency, TF over GST control). Also, the binding signal was 1.23 fold enrichment (6-mer frequency, TF over GST control) in the test with ETV2; 1.45 fold enrichment (6-mer frequency, TF over GST control) with ELF3; 1.23 fold enrichment (6-mer frequency, TF over GST control) with CRX; 1.26 fold enrichment (6-mer frequency, TF over GST control) in the test with ETV1.

Take ATTTAT: the binding signal with FEV is 1.34 fold enrichment (6-mer frequency, TF over GST control); with ETV5 it was 1.41 fold enrichment (6-mer frequency, TF over GST control); with HSF1, 1.68 fold enrichment (6-mer frequency, TF over GST control); with SPIC, 1.49 fold enrichment (6-mer frequency, TF over GST control); in the test with ELF4 it was 1.35 fold enrichment (6-mer frequency, TF over GST control); with ELK4, 1.53 fold enrichment (6-mer frequency, TF over GST control). For the same sequence, the binding signal was 1.44 fold enrichment (6-mer frequency, TF over GST control) with ETV2; 1.46 fold enrichment (6-mer frequency, TF over GST control) with ELF3; 2.19 fold enrichment (6-mer frequency, TF over GST control) with CRX; 1.43 fold enrichment (6-mer frequency, TF over GST control) with ETV1.

As for TTCTGA, the binding signal is 1.22 fold enrichment (6-mer frequency, TF over GST control) in the test with FEV; 1.23 fold enrichment (6-mer frequency, TF over GST control) in the test with ETV5; 1.48 fold enrichment (6-mer frequency, TF over GST control) with HSF1; 1.03 fold enrichment (6-mer frequency, TF over GST control) with SPIC; 1.45 fold enrichment (6-mer frequency, TF over GST control) with ELF4; 1.4 fold enrichment (6-mer frequency, TF over GST control) in the test with ELK4. In addition, the binding signal in the test with ETV2 is 1.23 fold enrichment (6-mer frequency, TF over GST control); with ELF3, 1.13 fold enrichment (6-mer frequency, TF over GST control); in the test with CRX it was 1.41 fold enrichment (6-mer frequency, TF over GST control); with ETV1, 1.27 fold enrichment (6-mer frequency, TF over GST control).
